# About 410 targets per protein were measured; listed, in parts, are those with the strongest signals and a random draw of the rest.
# B1: Wzz (Escherichia coli) (protein)
# chain: MRTWKFPSVRVMMRVENNNVSGQNHDPEQIDLIDLLVQLWRGKMTIIISVIVAIVLAIGYLAVAKEKWTSTAIITQPDVGQIAGYNNAMNVIYGQAAPKVSDLQETLIGRFSSAFSALAETLDNQEEPEKLTIEPSVKNQQLPLTVSYVGQTAEGAQMKLAQYIQQVDDKVNQELEKDLKDNIALGRKNLQDSLRTQEVVAQEQKDLRIRQIQEALQYANQAQVTKPQIQQTGEDITQDTLFLLGSEALESMIKHEATRPLVFSSNYYQTRQNLLDIDNLDVDKLDIHAYLYVMKPTLPIRRDSPKKAITLILAVLLGGMVGAGIVLGRNALRNYNAK
# How the values were obtained:
# Assay in all cases: glycan array binding signal (z-score within array); higher = stronger binding
# Conditions in all cases: glycan notation: IUPAC condensed, linker removed
# [1] = target: Fuc(a1-2)Gal(b1-3)GalNAc(a1-3)[Fuc(a1-2)]Gal(b1-4)Glc
# Procedure, shortened: (§1)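 The binding signal is a Z-score computed within each array. Data were drawn from 3228 arrays in the Consortium for Functional Glycomics database, restricted to those with a known protein sequence. Scores were averaged over arrays of the same protein sequence at different concentrations or buffers, and over linkers, and negative values can be taken as non-binding.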
# [2] = target: Fuc(a1-2)Gal(b1-3)GlcNAc(b1-3)GalNAc
# Procedure, shortened: as §1
# [3] = target: Fuc(a1-2)Gal(b1-3)[Fuc(a1-4)]GlcNAc(b1-2)Man(a1-3)[Fuc(a1-2)Gal(b1-3)[Fuc(a1-4)]GlcNAc(b1-2)Man(a1-3)]Man(b1-4)GlcNAc(b1-4)GlcNAc
# Procedure, shortened: as §1
# [4] = target: Fuc(a1-2)Gal6S(b1-3)GlcNAc6S
# Procedure, shortened: as §1
# [5] = target: Fuc(a1-2)[Gal(a1-3)]Gal(b1-4)Glc
# Procedure, shortened: as §1
# [6] = target: Fuc(a1-2)[Gal(a1-3)]Gal(b1-4)GlcNAc(b1-2)Man(a1-3)[Fuc(a1-2)[Gal(a1-3)]Gal(b1-4)GlcNAc(b1-2)Man(a1-6)]Man(b1-4)GlcNAc(b1-4)[Fuc(a1-6)]GlcNAc
# Procedure, shortened: as §1
# [7] = target: Fuc(a1-2)[Gal(a1-3)]Gal(b1-4)GlcNAc(b1-3)[Fuc(a1-2)[Gal(a1-3)]Gal(b1-4)GlcNAc(b1-6)]GalNAc
# Procedure, shortened: as §1
# [8] = target: Fuc(a1-2)[Gal(a1-3)]Gal(b1-4)[Fuc(a1-3)]GlcNAc(b1-3)GalNAc
# Procedure, shortened: as §1
# [9] = target: Fuc(a1-2)[GalNAc(a1-3)]Gal(b1-3)GalNAc(a1-3)[Fuc(a1-2)]Gal(b1-4)GlcNAc
# Procedure, shortened: as §1
# [10] = target: Fuc(a1-2)[GalNAc(a1-3)]Gal(b1-3)GlcNAc(b1-2)Man(a1-3)[Fuc(a1-2)[GalNAc(a1-3)]Gal(b1-3)GlcNAc(b1-2)Man(a1-6)]Man(b1-4)GlcNAc(b1-4)GlcNAc
# Procedure, shortened: as §1
# [11] = target: Fuc(a1-2)[GalNAc(a1-3)]Gal(b1-4)[Fuc(a1-3)]GlcNAc(b1-3)GalNAc
# Procedure, shortened: as §1
# [12] = target: Fuc(a1-3)[Gal(b1-4)]Glc6S
# Procedure, shortened: as §1
# [13] = target: Fuc(a1-3)[Gal3S(b1-4)]Glc
# Procedure, shortened: as §1
# Fuc(b1-3)GlcNAc = target: Fuc(b1-3)GlcNAc
# Procedure, shortened: as §1
# [14] = target: Gal(a1-4)Gal(b1-4)GlcNAc(b1-3)Gal(b1-4)Glc
# Procedure, shortened: as §1
# [15] = target: Gal(b1-3)GlcNAc(b1-2)Man(a1-3)[Gal(b1-3)GlcNAc(b1-2)Man(a1-6)]Man(b1-4)GlcNAc(b1-4)GlcNAc
# Procedure, shortened: as §1
# [16] = target: Gal(b1-3)[Fuc(a1-4)]GlcNAc(b1-2)Man
# Procedure, shortened: as §1
# [17] = target: Gal(b1-4)GlcNAc(b1-2)Man(a1-3)[Gal(b1-4)GlcNAc(b1-2)Man(a1-6)][GlcNAc(b1-4)]Man(b1-4)GlcNAc(b1-4)[Fuc(a1-6)]GlcNAc
# Procedure, shortened: as §1
# [18] = target: Gal3S(b1-4)[Fuc(a1-3)]GlcNAc6S
# Procedure, shortened: as §1
# Gal3S6S(b1-4)GlcNAc = target: Gal3S6S(b1-4)GlcNAc
# Procedure, shortened: as §1
# Gal3S6S(b1-4)GlcNAc6S = target: Gal3S6S(b1-4)GlcNAc6S
# Procedure, shortened: as §1
# Gal4S(b1-4)GlcNAc = target: Gal4S(b1-4)GlcNAc
# Procedure, shortened: as §1
# Gal6S(b1-4)GlcNAc6S = target: Gal6S(b1-4)GlcNAc6S
# Procedure, shortened: as §1
# GalNAc(a1-3)Gal = target: GalNAc(a1-3)Gal
# Procedure, shortened: as §1
# [19] = target: GalNAc(b1-4)GlcNAc(b1-3)GalNAc(b1-4)GlcNAc
# Procedure, shortened: as §1
# GalNAc4S6S(b1-4)GlcNAc = target: GalNAc4S6S(b1-4)GlcNAc
# Procedure, shortened: as §1
# [20] = target: GlcNAc(b1-2)Gal(b1-3)GalNAc
# Procedure, shortened: as §1
# GlcNAc(b1-3)Fuc = target: GlcNAc(b1-3)Fuc
# Procedure, shortened: as §1
# [21] = target: GlcNAc(b1-3)Gal(b1-4)GlcNAc(b1-2)Man(a1-3)[GlcNAc(b1-3)Gal(b1-4)GlcNAc(b1-2)Man(a1-6)]Man(b1-4)GlcNAc(b1-4)GlcNAc
# Procedure, shortened: as §1
# [22] = target: GlcNAc(b1-3)Gal(b1-4)GlcNAc(b1-3)Gal(b1-4)GlcNAc(b1-2)[GlcNAc(b1-3)Gal(b1-4)GlcNAc(b1-3)Gal(b1-4)GlcNAc(b1-6)]Man(a1-6)[GlcNAc(b1-3)Gal(b1-4)GlcNAc(b1-3)Gal(b1-4)GlcNAc(b1-2)Man(a1-3)]Man(b1-4)GlcNAc(b1-4)[Fuc(a1-6)]GlcNAc
# Procedure, shortened: as §1
# [23] = target: GlcNAc(b1-3)Gal(b1-4)GlcNAc(b1-3)Gal(b1-4)GlcNAc(b1-3)GalNAc
# Procedure, shortened: as §1
# [24] = target: GlcNAc(b1-3)Gal(b1-4)GlcNAc(b1-6)[GlcNAc(b1-3)Gal(b1-3)]GalNAc
# Procedure, shortened: as §1
# [25] = target: GlcNAc6S(b1-3)Gal(b1-4)GlcNAc
# Procedure, shortened: as §1
# Man(a1-2)Man(a1-3)Man = target: Man(a1-2)Man(a1-3)Man
# Procedure, shortened: as §1
# [26] = target: Neu5Ac(a2-3)Gal(b1-4)GlcNAc(b1-2)Man
# Procedure, shortened: as §1
# [27] = target: Neu5Ac(a2-3)Gal(b1-4)GlcNAc(b1-6)[Gal(b1-3)]GalNAc
# Procedure, shortened: as §1
# [28] = target: Neu5Ac(a2-3)Gal(b1-4)[Fuc(a1-3)]GlcNAc(b1-3)Gal(b1-4)[Fuc(a1-3)]GlcNAc(b1-3)Gal(b1-4)[Fuc(a1-3)]GlcNAc
# Procedure, shortened: as §1
# [29] = target: Neu5Ac(a2-3)[GalNAc(b1-4)]Gal(b1-4)Glc
# Procedure, shortened: as §1
# [30] = target: Neu5Ac(a2-6)Gal(b1-4)GlcNAc(b1-2)Man(a1-3)[GlcNAc(b1-2)Man(a1-6)]Man(b1-4)GlcNAc(b1-4)GlcNAc
# Procedure, shortened: as §1
# [31] = target: Neu5Ac(a2-6)Gal(b1-4)GlcNAc(b1-2)Man(a1-6)Man(b1-4)GlcNAc(b1-4)GlcNAc
# Procedure, shortened: as §1
# [32] = target: Neu5Ac(a2-6)Gal(b1-4)GlcNAc(b1-2)Man(a1-6)[Man(a1-3)]Man(b1-4)GlcNAc(b1-4)GlcNAc
# Procedure, shortened: as §1
# [33] = target: Neu5Ac(a2-6)Gal(b1-4)GlcNAc(b1-6)[Gal(b1-3)GlcNAc(b1-3)]Gal(b1-4)Glc
# Procedure, shortened: as §1
# [34] = target: Neu5Ac(a2-6)GlcNAc(b1-4)GlcNAc
# Procedure, shortened: as §1
# [35] = target: Neu5Ac(a2-8)Neu5Ac(a2-3)[GalNAc(b1-4)]Gal(b1-4)Glc
# Procedure, shortened: as §1
# [36] = target: Neu5Ac9Ac(a2-6)Gal(b1-4)GlcNAc
# Procedure, shortened: as §1
binder,measurement,setting,value
B1,glycan array binding signal (z-score),[1],0.119
same,glycan array binding signal (z-score),[2],-0.55
same,glycan array binding signal (z-score),[3],0.002
same,glycan array binding signal (z-score),[4],2.91
same,glycan array binding signal (z-score),[5],0.055
same,glycan array binding signal (z-score),[6],-0.233
same,glycan array binding signal (z-score),[7],0.857
same,glycan array binding signal (z-score),[8],1.59
same,glycan array binding signal (z-score),[9],1.11
same,glycan array binding signal (z-score),[10],-0.965
same,glycan array binding signal (z-score),[11],0.633
same,glycan array binding signal (z-score),[12],1.46
same,glycan array binding signal (z-score),[13],-0.538
same,glycan array binding signal (z-score),Fuc(b1-3)GlcNAc,0.034
same,glycan array binding signal (z-score),[14],0.032
same,glycan array binding signal (z-score),[15],1.41
same,glycan array binding signal (z-score),[16],2.68
same,glycan array binding signal (z-score),[17],-0.511
same,glycan array binding signal (z-score),[18],2.08
same,glycan array binding signal (z-score),Gal3S6S(b1-4)GlcNAc,0.861
same,glycan array binding signal (z-score),Gal3S6S(b1-4)GlcNAc6S,16.9
same,glycan array binding signal (z-score),Gal4S(b1-4)GlcNAc,-0.728
same,glycan array binding signal (z-score),Gal6S(b1-4)GlcNAc6S,4.99
same,glycan array binding signal (z-score),GalNAc(a1-3)Gal,-0.563
same,glycan array binding signal (z-score),[19],-0.667
same,glycan array binding signal (z-score),GalNAc4S6S(b1-4)GlcNAc,5.1
same,glycan array binding signal (z-score),[20],-0.1
same,glycan array binding signal (z-score),GlcNAc(b1-3)Fuc,0.1
same,glycan array binding signal (z-score),[21],-0.684
same,glycan array binding signal (z-score),[22],-0.222
same,glycan array binding signal (z-score),[23],0.801
same,glycan array binding signal (z-score),[24],-0.084
same,glycan array binding signal (z-score),[25],0.081
same,glycan array binding signal (z-score),Man(a1-2)Man(a1-3)Man,-0.72
same,glycan array binding signal (z-score),[26],2.37
same,glycan array binding signal (z-score),[27],-0.035
same,glycan array binding signal (z-score),[28],-1.71
same,glycan array binding signal (z-score),[29],-0.397
same,glycan array binding signal (z-score),[30],1.21
same,glycan array binding signal (z-score),[31],2.29
same,glycan array binding signal (z-score),[32],1.66
same,glycan array binding signal (z-score),[33],-0.436
same,glycan array binding signal (z-score),[34],0.29
same,glycan array binding signal (z-score),[35],1.61
same,glycan array binding signal (z-score),[36],-0.542

# Reference: the supplement of paper PMC8728848
